# VACV Venus inh – vaccinia inhibition (Venus reporter); AID 720580; 330,000 tested, 0.46% active; Potency, µM (doses to about 36.5 µM), actives largely listed as inhibitors; Vaccinia virus Venus reporter expression, fluorescence; calls by dose curve; tested in A549 cells; note: nearly all actives have a fitted effect of over 30% in size
# VACV mCherry inh – inhibitors of vaccinia virus infection (mCherry reporter signal) | Vaccinia virus mCherry reporter infection, fluorescence | Potency, µM (doses to about 36.5 µM), most hits filed as inhibitors | 310,000 tested, 0.63% active | AID 720579; calls by dose curve; tested in A549 cells; note: nearly all actives have a fitted effect of over 35% in size
# LASV entry inh – inhibitors of Lassa virus binding or cell entry | Lassa virus pseudotype entry inhibition, cell reporter | Potency, µM (titrated, usually from 37.9 µM), most hits filed as inhibitors | 300,000 tested, 1.2% active | AID 540256; calls by dose curve; tested in HEK293 cells; note: nearly all actives have a fitted effect of over 50% in size
# Sm TGR inh – inhibitors of Schistosoma mansoni thioredoxin glutathione reductase | Q962Y6 | purified TGR, DTNB reduction, TNB absorbance 405 nm | Potency, µM (highest dose often 114 µM), usual class: inhibitors | 360,000 tested, 3% active | AID 485364; active = well fitted inhibition curve with a large enough effect; inconclusive = small, poorly fitted or top-dose-only effect; inactive = no such curve, though single readings can be large or run the other way; note: nearly all actives have a fitted effect of over 60% in size
#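 Kinetic colorimetric format: TGR-catalysed, NADPH-driven DTNB reduction monitored via TNB absorbance. Enzyme dispensed at 20 nM; compound exposure 15 min at room temperature before reaction start.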
# MARV entry inh – blocks Marburg virus binding to or entry into cells | Marburg virus pseudotyped entry inhibition, cell reporter | 300,000 tested, 1.8% active | Potency, µM (doses to about 37.8 µM), hits mostly inhibitors; calls by dose curve; tested in HEK293 cells
# FMDV inh – antivirals against foot and mouth disease virus; AID 1159524; 410,000 tested, 1.2% active; FMDV antiviral cell-based qHTS; Potency, µM (top dose mostly 57.9 µM), most hits filed as inhibitors; calls by dose curve; tested in HEK293T cells; note: read-out not given here; nearly all actives have a fitted effect of over 45% in size
# Numbers stand for hits; - = inactive; ? = inconclusive; . = no result shown. Rows were chosen to be rich in hits. Some 5.4% of all compounds tested hit in one or more screens of this group.
SMILES,VACV Venus inh,VACV mCherry inh,LASV entry inh,Sm TGR inh,MARV entry inh,FMDV inh
O=C(NC(=S)NC1CCCc2ccccc21)c1ccc(F)cc1 (configuration not stated),-,-,?,18µM,?,-
CCC(=O)N1c2ccccc2C(N(C(C)=O)c2ccccc2)CC1C (configuration not stated),.,.,-,10µM,-,-
ClCc1cc2ccccc2nc1Cl,-,-,-,31.6µM,-,28.2µM
COC(=O)c1cc(=O)n(CCc2ccccc2F)c(=Nc2ccc(F)c(Cl)c2)s1,?,?,.,-,-,16µM
COc1cccc(C(=O)N2CCCC(c3nc(SCCN4CCOCC4)ncc3C)C2)c1 (configuration not stated),-,-,.,.,.,-
COc1cccc(C(=O)N(Cc2cc3cc4c(cc3nc2N(C)C)OCO4)CC2CCCO2)c1 (configuration not stated),-,-,.,.,.,-
CC(C)(C)C1=C(C#N)C(c2ccc3c(c2)OCO3)C(C#N)=C(N)O1 (configuration not stated),-,.,-,2µM,-,-
COCCN1C(=O)NC(c2ccco2)C(C(=O)OC)=C1C (configuration not stated),.,.,.,.,-,.
Cc1ccccc1CN1Cc2cnnn2-c2ccccc2C1C#N (configuration not stated),-,-,.,.,.,12.6µM
O=[N+]([O-])c1cc(C(F)(F)F)cc([N+](=O)[O-])c1Sc1n[nH]c(C(F)(F)F)n1,-,-,-,-,-,6.3µM
Nc1nc(=S)c2n[nH]nc2[nH]1,-,-,.,.,.,.
O=C(N/N=C/c1cc(Cl)ccc1O)c1ccc(Br)cc1,?,3.16µM,10µM,-,?,-
CCCCc1ccc(NC(=O)c2ccc3c(c2)CCN3S(=O)(=O)c2ccccc2)cc1,?,?,?,-,?,-
C=C(CN(C)C)C(=O)c1cc(C)ccc1C,7.08µM,?,?,.,?,?
COc1ccccc1CNc1cc(C)nc2nc(-c3ccc(C)cc3)nn12,-,-,-,-,.,-
COc1cc(Cl)c(C)cc1NC(=O)c1cc(CN2CCOCC2)on1,-,-,-,-,.,-
Cc1cc(=O)[nH]c(N/N=C2/CCCC/C2=C\c2ccccc2)n1,-,?,.,22µM,.,-
COc1ccc(OC)c(NC(=O)CCc2c(C)nn(-c3ccc(N4CCCC4)nn3)c2C)c1,-,-,?,-,.,-
CCOc1ccc(CNCc2c(C(=O)O)c(C)n(Cc3ccc(F)cc3Cl)c2C)cc1,-,-,-,-,?,-
Cc1cccc(OCc2nnc(SCCC(=O)O)n2-c2ccccc2)c1,.,.,.,79.4µM,.,-
CC1(OC(=O)C2CCCC2)C(=O)C=C2C=C(c3ccsc3)N(Cc3ccco3)C=C2C1=O (configuration not stated),-,-,.,25µM,.,-
O=C(NCCn1cc(SCc2ccc(F)cc2)c2ccccc21)c1cccs1,-,-,-,-,-,?
CN(c1ccccc1)S(=O)(=O)c1cccc(C(=O)OCC(=O)NCc2ccco2)c1,-,-,-,56.2µM,-,-
CCN(CC)c1ccc(/C=N/NC(=O)c2cc3ccccc3[nH]2)cc1,.,.,.,-,.,-
Oc1ccc2ccccc2c1N=Nc1ccccc1F,.,.,.,-,.,-
COc1cc2oc(=O)c(CC(=O)NCCc3ccccc3F)c(C)c2cc1OC,-,-,-,-,?,-
COc1ccccc1C(c1nnnn1Cc1ccco1)N1CCN(c2cccc(C)c2C)CC1 (configuration not stated),.,.,9.2µM,-,?,-
Cc1ccc(Cn2cnc3c(cnn3C(C)(C)C)c2=O)cc1,.,.,.,-,.,25µM
O=C(NCc1ccco1)c1cccc(S(=O)(=O)N2CCCCC2)c1,-,.,-,25.1µM,-,-
CS(=O)(=O)CC[C@@H](C(=O)NCCc1ccccc1)N1Cc2ccccc2C1=O,-,-,-,-,-,-

# Assay outcomes from PubChem BioAssay.
